The full list was thinned out, with hits kept by preference.
IDE exosite inh: exo-site inhibitors of human IDE, primary screen, biochemical, fluorescence anisotropy, probe displacement | AID 1259349, 2017 | purified IDE, FL-6b probe fluorescence polarization; hits give low values | z-score at 20 µM | 17,000 compounds, 6.3% hits;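 active = z-score of -3 or lower, meaning strong loss of probe binding signal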;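 also: His-tagged human IDE residues 42-1019 made in E. coli with 30 nM FL-6b probe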
Target sequence (P14735 42-1019 limits assumed): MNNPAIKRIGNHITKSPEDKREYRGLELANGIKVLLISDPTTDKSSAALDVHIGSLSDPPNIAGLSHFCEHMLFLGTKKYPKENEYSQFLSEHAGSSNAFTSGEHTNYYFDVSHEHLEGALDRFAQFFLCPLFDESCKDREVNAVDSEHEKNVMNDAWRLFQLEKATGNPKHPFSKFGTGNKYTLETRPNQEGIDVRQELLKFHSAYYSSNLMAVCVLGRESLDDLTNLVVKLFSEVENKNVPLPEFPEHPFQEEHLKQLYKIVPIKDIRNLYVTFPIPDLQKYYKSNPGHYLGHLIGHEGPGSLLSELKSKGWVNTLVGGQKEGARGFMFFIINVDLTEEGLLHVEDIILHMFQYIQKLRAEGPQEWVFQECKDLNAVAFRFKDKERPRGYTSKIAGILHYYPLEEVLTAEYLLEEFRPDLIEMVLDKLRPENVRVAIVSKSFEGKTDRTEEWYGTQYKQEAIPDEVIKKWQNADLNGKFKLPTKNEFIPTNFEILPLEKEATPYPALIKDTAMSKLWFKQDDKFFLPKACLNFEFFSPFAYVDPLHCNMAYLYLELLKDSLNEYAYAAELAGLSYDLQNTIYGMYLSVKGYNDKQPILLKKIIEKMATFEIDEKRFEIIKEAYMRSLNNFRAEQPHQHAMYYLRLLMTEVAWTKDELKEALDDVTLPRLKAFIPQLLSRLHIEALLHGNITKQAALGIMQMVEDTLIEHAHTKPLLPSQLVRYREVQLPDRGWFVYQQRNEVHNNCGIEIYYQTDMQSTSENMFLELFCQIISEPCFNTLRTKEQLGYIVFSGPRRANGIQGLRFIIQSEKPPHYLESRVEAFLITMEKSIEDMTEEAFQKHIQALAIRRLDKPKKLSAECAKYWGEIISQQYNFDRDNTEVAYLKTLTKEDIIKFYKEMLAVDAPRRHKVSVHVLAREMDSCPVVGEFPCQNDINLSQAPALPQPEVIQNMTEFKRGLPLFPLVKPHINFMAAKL
An asterisk follows results filed as active; ! = not confirmed by another sample.

SMILES	IDE exosite inh
O=C(Nc1ccccc1F)N1[C@@H]2CNC[C@H]1C2c1ccc(-c2cccnc2)cc1 (stereo not given in full)	-3.26*!
N#C[C@H]1[C@@H](c2ccc(C#Cc3ccccc3F)cc2)[C@@H](CO)N1C(=O)C1CC1	-3.36*
CC(C)C#Cc1ccc([C@@H]2[C@@H](CO)N3C(=O)CN(C(=O)c4ccccn4)C[C@H]23)cc1	2.73
O=C(Nc1ccc(C(F)(F)F)cc1)Nc1ccc2c(c1)[C@@H]1C[C@H](CC(=O)N3CCc4ccccc4C3)O[C@H](CO)[C@@H]1O2	-0.362
COCC(=O)N1CCCCN2[C@@H](CO)[C@@H](c3ccc(-c4ccc(C)cc4)cc3)[C@@H]2C1	0.0387
O=C(CC1CC1)N1CC(=O)N2[C@H](CO)[C@H](c3ccc(-c4cccnc4)cc3)[C@H]2C1	-0.577
COc1ccccc1-c1ccc(C2[C@@H]3CN(Cc4cccc(F)c4)C[C@H]2N3)cc1 (stereo not given in full)	-3.17*
O=C(NC[C@H]1N[C@H](CO)[C@@H]1c1ccc(C2=CCCCC2)cc1)C1CCCC1	3.02
CC(=O)N1CC(=O)N2[C@H](CO)[C@@H](c3ccc(-c4ccncc4)cc3)[C@H]2C1	4.04
CC(=O)N(C)C[C@@H]1[C@H](c2ccc(-c3ccccc3)cc2)[C@H](CO)N1C(=O)C1CC1	3.76
OC[C@H]1[C@H](c2ccc(-c3cccc(F)c3)cc2)[C@H]2CN(CCC(F)(F)F)CCCCN21	1.75
CN(C)C(=O)c1cccc(-c2ccc([C@H]3[C@H](C#N)N(C(=O)C4CCC4)[C@H]3CO)cc2)c1	0.901
COc1cccc(-c2ccc([C@H]3[C@@H](CO)N4C(=O)CN(C(=O)C5CCOCC5)C[C@@H]34)cc2)c1	-4.45*
C[C@@H]1CN([C@H](C)CO)C(=O)Cc2cc(NC(=O)Nc3ccc(F)cc3)ccc2O[C@H]1CN(C)S(C)(=O)=O	0.107
CCCC(=O)Nc1ccc2c(c1)OC[C@H](C)NC[C@H](C)[C@H](OC)CN(C)C2=O	-0.892
Fc1ccccc1-c1ccc(C2[C@@H]3CN(Cc4ccccc4)C[C@H]2N3)cc1 (stereo not given in full)	2.34
COc1cc(CN2C[C@@H]3N[C@H](C2)C3c2ccc(-c3ccc(C#N)cc3)cc2)cc(OC)c1 (stereo not given in full)	-0.741
CO[C@@H]1CN(C)C(=O)c2ccc(NC(=O)C3CC3)cc2OC[C@H](C)N(C(C)=O)C[C@@H]1C	0.113
COCC(=O)N1C[C@H]2[C@@H](c3ccccc31)[C@H](CO)N2C(=O)c1ccccc1F	2.4
COc1ccccc1-c1ccccc1[C@@H]1[C@@H](C#N)N(C(=O)C2CCC2)[C@@H]1CO	5.1
C/C=C/c1ccc([C@@H]2[C@@H](CO)N3CCCCN(S(=O)(=O)c4cccs4)C[C@H]23)cc1	4.91
Cc1noc(C)c1S(=O)(=O)Nc1ccc2c(c1)C(=O)N([C@@H](C)CO)C[C@H](C)[C@@H](CN(C)Cc1ccc(C(=O)O)cc1)OCCCC[C@H](C)O2	0.223
Cc1ccccc1S(=O)(=O)N1CC(=O)N2[C@H](CO)[C@@H](c3ccc(C#CCC4CCCC4)cc3)[C@H]2C1	4.87
O=C(c1ccncc1)N1CC(=O)N2[C@H](CO)[C@H](c3ccc(-c4ccccc4F)cc3)[C@H]2C1	-4.8*
N#Cc1cccc(-c2ccc([C@@H]3[C@@H](CO)N4CCCCN(S(=O)(=O)c5ccccc5)C[C@@H]34)cc2)c1	-1.2
SMILES	IDE exosite inh
O=C(C1CCCCC1)N1CC(=O)N2[C@H](CO)[C@H](c3ccc(-c4ccccc4F)cc3)[C@@H]2C1	-1.69
CCCNC(=O)N1[C@H](CO)[C@H](c2ccc(-c3cccc(OC)c3)cc2)[C@@H]1C#N	-1.19
Cc1cccc(-c2ccc([C@@H]3[C@@H](CO)N4C(=O)CN(C(=O)c5cccnc5)C[C@@H]34)cc2)c1	-13.1*
O=C(NC1CCCC1)N1CC(=O)N2[C@H](CO)[C@@H](c3ccc(/C=C/c4ccccc4)cc3)[C@@H]2C1	0.288
O=C(c1ccncc1)N1CC(=O)N2[C@H](C1)[C@H](c1ccc(-c3ccccc3F)cc1)[C@@H]2CO	-0.154
CCC(=O)N1[C@H](CO)[C@H](c2ccccc2)[C@@H]1CN(C(C)C)S(C)(=O)=O	1.19
C[C@@H]1CN([C@@H](C)CO)C(=O)c2cc(N(C)C)ccc2O[C@H]1CN(C)Cc1ccc(Oc2ccccc2)cc1	-0.562
Cc1noc(C)c1S(=O)(=O)Nc1ccc2c(c1)C(=O)N([C@@H](C)CO)C[C@H](C)[C@H](CN(C)Cc1ccc(C(=O)O)cc1)OCCCC[C@@H](C)O2	0.387
COCC(=O)NC[C@H]1N[C@H](CO)[C@@H]1c1ccc(-c2ccccc2F)cc1	-3.08*
COc1ccccc1-c1ccc([C@@H]2[C@H]3CN(C(=O)c4ccncc4)CCCCN3[C@H]2CO)cc1	-13.7*
COCC#Cc1ccc([C@H]2[C@H](CO)N3C(=O)CN(C(=O)C4CCCCC4)C[C@@H]23)cc1	-0.965
CN1C(=O)c2cc(NC(=O)c3cccc(F)c3)ccc2OC[C@@H]2O[C@H](CC(=O)NCC3CCCCC3)CC[C@H]21	-0.828
Cc1noc(C)c1S(=O)(=O)N(C)C[C@H]1OCCCC[C@H](C)Oc2ccc(NC(=O)CCC(F)(F)F)cc2C(=O)N([C@@H](C)CO)C[C@@H]1C	2.53
Cc1cc(C(=O)Nc2ccc3c(c2)C(=O)N(C)[C@H]2CC[C@H](CC(=O)O)O[C@H]2CO3)no1	-0.947
CCCNC(=O)N1CC(=O)N2[C@@H](CO)[C@H](c3ccc(C#Cc4ccccc4)cc3)[C@@H]2C1	-11*
CCC(=O)N1CC(=O)N2[C@@H](CO)[C@H](c3ccc(-c4ccccc4F)cc3)[C@@H]2C1	0.654
COc1ccc(-c2ccc([C@@H]3[C@H]4CN(C(=O)C5CCOCC5)CC(=O)N4[C@H]3CO)cc2)cc1	-1.54
CN1C[C@@H](O)COC[C@@H]2O[C@@H](CC(=O)NC3CCCC3)CC[C@H]21	0.692
Cc1ccccc1S(=O)(=O)N1CCCCN2[C@H](C1)[C@@H](c1ccc(-c3cncnc3)cc1)[C@@H]2CO	4.87
OC[C@@H]1[C@H](c2ccc(/C=C/c3ccccc3)cc2)[C@@H]2CN(Cc3cccnc3)CCCCN12	-5.18*
COc1ccc(CN2CC3(CN(C(C)=O)C3)c3c(n(C)c4cc(OC)ccc34)[C@H]2CO)cc1	-2.33
C/C=C/c1ccc([C@@H]2[C@H]3CN(C(=O)CN(C)C)CCCCN3[C@H]2CO)cc1	1.06
O=C(CC1CC1)N1CC(=O)N2[C@H](C1)[C@H](c1ccc(-c3cccnc3)cc1)[C@@H]2CO	0.432
O=C(Cc1ccccc1)N1CC(=O)N2[C@@H](CO)[C@@H](c3ccc(C#CCc4ccccc4)cc3)[C@@H]2C1	-3.96*
CCS(=O)(=O)N1CC2(CCN(Cc3cccc(OC)c3)CC2)c2c([nH]c3cc(OC)ccc23)[C@@H]1CO	-0.892
CN(C)CC#Cc1ccc([C@@H]2[C@@H](CO)N3CCCCN(C(=O)Nc4cc(F)ccc4F)C[C@@H]23)cc1	-0.0548
COCC(=O)NC[C@@H]1[C@@H](c2ccccc2)[C@H](CO)N1C(=O)c1ccccc1	-0.734
